Reference: paper PMC4336329 (PLoS ONE, 2015)
Hit rate of the full screen: of about 310,000 compounds, about 14,000 (4.5%) showed an effect of 50% or more. Effects have a minus sign here. The sample as a whole holds a higher share of strong results than the screen did.

Molecular target: human ether-à-go-go-related gene (hERG) potassium channel (human, UniProt Q12809)
Test: primary screen, population patch clamp on CHO cells stably expressing hERG; higher = less effect of the substance
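Further: peak tail current of the secondary pulse compared with the same well before compound.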

Chain of human ether-à-go-go-related gene (hERG) potassium channel (Q12809 whole entry, looked up): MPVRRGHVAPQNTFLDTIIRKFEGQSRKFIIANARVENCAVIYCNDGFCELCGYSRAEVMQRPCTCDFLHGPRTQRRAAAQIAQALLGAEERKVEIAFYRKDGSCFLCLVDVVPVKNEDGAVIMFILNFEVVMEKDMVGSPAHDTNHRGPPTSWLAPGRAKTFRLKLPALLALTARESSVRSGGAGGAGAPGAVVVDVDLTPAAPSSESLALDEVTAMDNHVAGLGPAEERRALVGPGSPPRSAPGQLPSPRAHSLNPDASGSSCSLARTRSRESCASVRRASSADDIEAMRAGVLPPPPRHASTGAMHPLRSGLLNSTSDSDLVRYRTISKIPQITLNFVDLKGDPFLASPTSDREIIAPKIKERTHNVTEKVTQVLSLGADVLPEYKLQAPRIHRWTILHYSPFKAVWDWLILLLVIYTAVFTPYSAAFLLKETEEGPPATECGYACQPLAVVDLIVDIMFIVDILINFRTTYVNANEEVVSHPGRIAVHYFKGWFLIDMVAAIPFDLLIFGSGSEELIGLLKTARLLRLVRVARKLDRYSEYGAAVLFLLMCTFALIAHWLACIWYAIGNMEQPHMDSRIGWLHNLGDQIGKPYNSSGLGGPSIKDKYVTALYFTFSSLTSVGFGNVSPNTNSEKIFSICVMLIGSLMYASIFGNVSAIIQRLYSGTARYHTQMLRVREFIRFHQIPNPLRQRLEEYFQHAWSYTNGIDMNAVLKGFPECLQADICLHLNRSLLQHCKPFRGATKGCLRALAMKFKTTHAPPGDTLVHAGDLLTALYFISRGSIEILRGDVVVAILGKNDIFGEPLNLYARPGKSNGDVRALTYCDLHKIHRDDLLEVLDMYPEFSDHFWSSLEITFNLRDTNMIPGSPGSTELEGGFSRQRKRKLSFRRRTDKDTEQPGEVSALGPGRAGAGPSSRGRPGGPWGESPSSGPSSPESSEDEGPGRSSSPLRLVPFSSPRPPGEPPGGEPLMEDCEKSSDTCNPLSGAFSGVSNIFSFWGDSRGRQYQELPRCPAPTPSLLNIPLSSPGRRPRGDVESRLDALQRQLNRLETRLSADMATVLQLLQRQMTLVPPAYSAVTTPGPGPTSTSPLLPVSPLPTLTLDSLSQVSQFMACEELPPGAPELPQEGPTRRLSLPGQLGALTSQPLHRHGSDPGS

Row | Compound | hERG current change (%, negative = inhibition) at 10uM [%]
1 | O=C(Nc1cc(C(F)(F)F)cc(C(F)(F)F)c1)c1ccc(Cn2cc(C(F)(F)F)ccc2=O)cc1 | 22
2 | CCOc1cnc(C(=O)NNC(=O)c2ccccc2Br)o1 | 11
3 | CN(c1ccccc1)c1nc2ccsc2c(=O)s1 | 4.47
4 | O=C(NNC(=O)c1cccc(S(=O)(=O)N2CCN(c3ccccc3)CC2)c1)c1ccc(Cl)cc1 | -59.5
5 | Cc1ccccc1Cn1cc(S(=O)(=O)CC(=O)N2CCCCC2)c2ccccc21 | 7.27
6 | COc1cc(O)c(C(CC(=O)N2CCCCC2)c2ccc3c(c2)OCO3)c(OC)c1 (stereo not drawn) | 5.41
7 | CCc1ccc(NC(=S)NC2CC3CCC(C2)N3Cc2ccco2)cc1 (stereo not drawn) | -45.5
8 | Br.Cc1ccc(C(=O)Cn2c(=N)n(N)c3ccccc32)cc1 | -14.7
9 | CC1CCN(CCOc2ccc(C(=O)c3ccccc3)cc2)CC1.O=C(O)C(=O)O | -47.5
10 | CC(=O)c1ccc(NC(=O)CSc2ccc3nnc(-c4cccnc4)n3n2)cc1 | -28.8
11 | COc1cc(OC)cc(C(=O)NNC(=O)CCOc2ccccc2OC)c1 | 7.89
12 | Cc1ccc(C)c(NC(=O)c2cc3c([nH]c4ccccc43)c(C)n2)c1 | 5.7
13 | CCN1C(=O)C2C(c3ccc(O)c(OC)c3)NC(C)(C(=O)OC)C2C1=O (stereo not drawn) | 12.1
14 | COc1cccc(SCc2noc(C(=O)NCC3CC3)c2C(=O)NCC2CC2)c1 | -43.5
15 | CC(C)C(=O)Nc1cccc(NC(=S)NC(=O)c2ccccc2Cl)c1 | -9.02
16 | CC(=O)NCCc1ccc(S(=O)(=O)NCc2ccc3c(c2)OCO3)cc1 | 2.45
17 | COc1ccc(CCNC(=O)c2sc3cc(C)ccc3c2Cl)cc1 | 3.77
18 | Cc1cc(-c2ccc(N3CCOCC3)cc2)nc2ccccc12.Cl | 3.53
19 | COc1ccc(C(CNC(=O)c2oc3ccc(F)cc3c2C)N2CCCCC2)cc1 (stereo not drawn) | -59.9
20 | Cl.OC(COCC1COc2ccccc2O1)CN1CCCCC1 (stereo not drawn) | -43.6
21 | Cc1ccc(NC(=O)CC2C(=O)NCCN2C(=O)c2ccc(F)cc2)cc1 (stereo not drawn) | -26.3
22 | Cc1ccc(C(C)C)c(OCC(O)CNC2CCCC2)c1.Cl (stereo not drawn) | -51.9
23 | COc1ccc(CNC(=O)CCN2C(=O)c3ccncc3C2=O)cc1OC | 13

Row | Compound | hERG current change (%, negative = inhibition) at 10uM [%]
24 | O=[N+]([O-])c1cc(S(=O)(=O)C(F)(F)F)ccc1NCC1CCCO1 (stereo not drawn) | 16.5
25 | N#CCSc1nnc(-c2cccnc2)n1-c1ccccc1 | -7.93
26 | COc1ccc(C)cc1NC(=O)c1ccc(NC(=O)CC2SC(N3CCCC3)=NC2=O)cc1 (stereo not drawn) | 18.2
27 | Cc1sc2nc(COC(=O)c3cccc(OC(F)F)c3)[nH]c(=O)c2c1C | 0.0335
28 | CN(C(=O)c1ccc(S(=O)(=O)N2CCCC2)cc1)C1CCS(=O)(=O)C1 (stereo not drawn) | 4.75
29 | O=C(/C=C/c1ccccc1)Nc1nnc(SCC(=O)c2ccc3ccccc3c2)s1 | 4.75
30 | Cc1cc(=O)n2c3ccccc3n(CC(O)CN3CCN(Cc4ccccc4)CC3)c2c1C#N (stereo not drawn) | -62.8
31 | COc1ccc(OC)c(NC(=O)Nc2cc(C(=O)O)ccc2C)c1 | 13.1
32 | Cc1ccc2occ(CN3CC4CC(C3)c3cccc(=O)n3C4)c(=O)c2c1 (stereo not drawn) | -63.9
33 | O=C(N/N=C\c1cn[nH]c1-c1ccccc1)c1cccnc1 | -1.27
34 | O=C1c2ccccc2C(=O)c2c1cccc2N1CCOCC1 | -30.4
35 | O=C(NCCN1CCOCC1)c1cccc(S(=O)(=O)Nc2ccc(Br)cc2)c1 | -20.4
36 | O=C(CNC(=O)c1ccco1)NCC(=O)OCc1cccc(C(=O)Oc2ccccc2)c1 | -3.88
37 | CSCc1ccc(C(=O)NC(C)c2ccc(-n3ccnc3)cc2)cc1 (stereo not drawn) | -56
38 | O=C(N/C(=C/c1ccc(Cl)cc1)C(=O)N1CCCC1)c1ccccc1 | -8.81
39 | CC(O)C(=O)N/N=C/c1ccccc1C(=O)O (stereo not drawn) | 14
40 | CCOc1cc(C2C(C(=O)OC)=CN(C3CCCC3)C=C2C(=O)OC)cc(Br)c1O | -1.51
41 | CCc1cc2c(=O)n(Cc3ccccc3)c(SC3CCOC3=O)nc2s1 (stereo not drawn) | -80.4
42 | CCOC(=O)c1cc(C)sc1NC(=O)CN1CCN(C(=O)c2ccco2)CC1 | -72.8
43 | CCOC(=O)N1CCN(Cc2nc(N)nc(Nc3ccc(OC)cc3)n2)CC1 | -62.4
44 | CCN1CCCC1CNc1ncnc2c1[nH]c1ccc(F)cc12 (stereo not drawn) | -76.6
45 | CCN1CCN(Cc2cc(OC)c(OC)cc2[N+](=O)[O-])CC1 | 8.59
